CHT block: inhibitors of human choline transporter CHT; CHT-expressing cells, membrane potential dye, choline response; hits give low values; B-score at 10 µM; 310,000 compounds, 0.86% hits; AID 488975;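 active = B-score over 3 SD under the library average, and starting fluorescence ratio not unusually high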;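 note: choline stimulus applied at its EC90 after an EC20 pre-addition; B-score computed on integrated fluorescence ratio after choline addition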
ANO1 activ: activates or potentiates the mouse TMEM16A chloride channel. 340,000 compounds, 0.3% hits. AID 623877. HEK293 TMEM16A/YFP-H148Q/I152L, iodide quench fluorescence; hits give low values. B-score at 10 µM;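 active = fluorescence-ratio B-score plate-corrected deviation score at least 3 library SD below zero, with starting fluorescence score within 5 deviations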;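 note: channel opened by trigger with iodide after compound preincubation; score built on the fluorescence ratio of max minus min over baseline; more negative score means more quench and so TMEM16A activation or potentiation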
CHT PAM: human CHT allosteric activation. Q9GZV3. CHT-expressing cells, membrane potential dye, choline EC20; hits give high values; LV-AA mutant CHT in HEK293 cells. B-score at 10 µM. 310,000 compounds, 0.49% hits. AID 488977;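 active = initial fluorescence not abnormally high and integrated response B-score, plate-corrected, over 3 SD above library mean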
Kir21 block: inhibitors of mouse Kir2.1 inward-rectifier potassium channel | B-score at 10 µM | HEK293-Kir2.1, FluxOR thallium flux fluorescence; hits give low values | 310,000 compounds, 0.85% hits;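 active = fluorescence ratio B-score at or below minus 3 SD of library scores, with starting-brightness B-score within 2 SD, cut at about -4.2 in these data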;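 note: channel flux triggered by added potassium and thallium sulfate stimulus; B-score of peak minus minimum fluorescence over baseline after thallium stimulus; more negative B-score means stronger Kir2.1 block with less thallium influx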
Target sequence (P35561 whole entry, looked up): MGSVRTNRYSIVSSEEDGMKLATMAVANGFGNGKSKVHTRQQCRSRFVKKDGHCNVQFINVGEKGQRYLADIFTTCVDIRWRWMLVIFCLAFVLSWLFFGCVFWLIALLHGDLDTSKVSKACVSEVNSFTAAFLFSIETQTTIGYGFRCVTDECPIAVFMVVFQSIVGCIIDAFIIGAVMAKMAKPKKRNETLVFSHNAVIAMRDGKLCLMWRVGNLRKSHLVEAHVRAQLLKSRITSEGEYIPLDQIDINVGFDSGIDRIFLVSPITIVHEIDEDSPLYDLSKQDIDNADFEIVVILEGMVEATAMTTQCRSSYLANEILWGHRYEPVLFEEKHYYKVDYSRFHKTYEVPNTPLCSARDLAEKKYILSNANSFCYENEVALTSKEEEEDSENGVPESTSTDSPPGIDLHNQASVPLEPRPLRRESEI
TMEM16A inh: inhibitors of mouse TMEM16A calcium-activated chloride channel; normalized B-score (activity score, 25-100; higher = stronger inhibition) at 10 µM; AID 588511; HEK293 TMEM16A/YFP iodide influx fluorescence, ionomycin; Q8BHY3; 310,000 compounds, 1.2% hits;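 active = ratio plate-corrected score three or more library SD toward inhibition, starting fluorescence score within five deviations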;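 note: score derived from kinetic fluorescence span divided by baseline fluorescence per well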
GPR7 antag: blocks human GPR7 receptor signaling | 290,000 compounds, 1.1% hits | GPR7-expressing cells, fluorescence antagonist assay | inhibition, % at 4.4 µM; in the data active = inhibition above about 16%, passing the limit was not always enough;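 note: cells stimulated with the agonist NPW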
Numbers stand for hits; . = inactive; / = not tested or not shown. An excerpt weighted towards active compounds, which were near 3.7% of everything screened.

SMILES | CHT block | ANO1 activ | CHT PAM | Kir21 block | TMEM16A inh | GPR7 antag
Cc1ccc(OCC(=O)NC(=S)Nc2ccccn2)c(Br)c1 | . | . | . | . | . | .
COc1ccc(C2=NS(=O)(=O)N(C)C(C(=O)Nc3ccc(C(C)=O)cc3)=C2)cc1OC | . | . | . | . | 25 | .
Cn1c(N)c(C(=O)COC(=O)c2cc(S(=O)(=O)N3CCOCC3)ccc2F)c(=O)n(C)c1=O | / | . | / | / | / | /
CN(C)C(CNC(=O)C1CCN(C(=O)/C=C/c2ccccc2)CC1)c1ccccc1 (stereo not drawn) | . | . | . | . | . | .
CCOc1cc(/C=C2\COc3ccccc3C2=O)ccc1OCC(=O)N(C)C | . | . | . | -4.3 | . | .
Cc1nc(CS(=O)(=O)c2ccc(Cl)cc2)cc(Sc2ccc(Cl)cc2)n1 | . | . | . | -4.8 | . | .
COc1ccc(OC)c(C2=Nn3c(nnc3-c3cccc(OC(C)C)c3)SC2)c1 | . | -5 | . | . | . | .
CCOc1ccc(Br)cc1/C(C)=N\NC1=NCCN1 | . | . | . | . | 100 | .
C/C(=N\Nc1nc(C)c(C)s1)c1ccc([N+](=O)[O-])cc1 | . | -21 | . | . | . | .
NC(=S)N/N=C1\CC(n2nnn(-c3cccc(Cl)c3)c2=S)C2COC1O2 (stereo not drawn) | . | -5.6 | . | . | . | .
CC(=O)Nc1ccc(NC(=O)c2ccc(CN3CCc4ccccc4C3)cc2)cc1 | . | . | . | . | . | .
CC(=O)Nc1ccc(C(=O)c2ccccc2)cc1 | . | . | . | . | . | .
COc1ccc(CNCc2ccc3ccccc3c2)c(OC)c1 | . | . | . | -8.5 | . | .
O=C(NC(Nc1nc2ccc([N+](=O)[O-])cc2s1)(C(F)(F)F)C(F)(F)F)c1ccccc1Cl | . | . | . | -5 | 100 | 43
COc1ccccc1-n1c(SCC(=O)N2CCCC2)nnc1-c1ccccc1 | . | . | . | . | . | .
CCCn1c(=O)n(C)c(=O)c2c(SC(C)C(=O)NCC3CCCO3)nc(CC(C)C)nc21 (stereo not drawn) | . | . | . | . | . | /
COc1cc(/C=C2/C(=N)N3N=C(CC(=O)N4CCOCC4)SC3=NC2=O)ccc1OCc1ccc(F)cc1 | . | . | . | . | . | .
CCOC(=O)c1c(-c2ccccc2)oc2ccc(OCC(O)CN(C)C)cc12 (stereo not drawn) | . | . | . | -7.8 | . | .
CCC(=NOCc1ccccc1)C(=O)NNS(=O)(=O)c1ccc(C)cc1 | / | . | / | / | / | /
Cc1nnc(NC2=NCCC2)o1 | . | . | . | . | . | .
COc1ccccc1OCCCCCCN1CCOCC1 | . | . | . | . | . | .
Cc1ccc(NC(=S)NCCc2ccccc2)c(C)c1 | . | . | . | -5.1 | . | .
O=C(COC(=O)c1cccc([N+](=O)[O-])c1)Nc1ncc(Br)s1 | / | . | / | / | / | /
Cc1ccc(/C=C/S(=O)(=O)NCCC(=O)NCc2ccccc2F)cc1 | / | . | / | / | / | /
Cc1cc(C)c(S(=O)(=O)NCCc2ccccc2)c(C)c1 | . | . | . | -10 | . | .
SMILES | CHT block | ANO1 activ | CHT PAM | Kir21 block | TMEM16A inh | GPR7 antag
O=C(CSc1nc2ccccc2[nH]1)NCc1ccc2c(c1)OCO2 | . | . | . | . | . | .
COc1cc(/C=C2\C(=N)N3N=C(S(C)(=O)=O)SC3=NC2=O)ccc1OCCOc1ccccc1C | . | . | . | . | 100 | .
O=C(Nc1cccc(N=Cc2cc(Cl)cc(Br)c2O)c1)c1ccco1 | -7.1 | . | . | . | . | .
CCOc1ccc(-n2c(SCc3ccc(C#N)cc3)nnc2-c2cccnc2)cc1 | . | . | . | . | . | .
COC(=O)Cn1c2c(c3cc(C)ccc31)CCCC2 | . | . | . | . | . | /
Cc1ccc(CNCC(O)c2ccccc2)s1 (stereo not drawn) | . | . | . | -5.3 | . | .
O=C(NCCNCc1ccc(F)cc1)c1ccco1 | . | . | . | . | . | .
Cc1cc(C)c(C(=O)CSc2nnc(-c3ccccc3Br)o2)cc1C | / | -5 | / | . | / | .
COc1ccc(-n2ncc3c2CC(C)(C)CC3NC(=O)c2cn[nH]c2)cc1 (stereo not drawn) | . | . | . | . | . | .
COc1ccc(CNC(=O)COc2cc3c(c4oc(=O)cc(C)c24)CCC(C)(C)O3)cc1 | . | . | . | . | . | .
COc1cc(/C=N/NC(=O)CCn2c3ccccc3c3ccccc32)ccc1O | . | . | . | . | 25 | .
CCOC(=O)[C@H]1[C@H]2COc3cc(OC)ccc3[C@@H]2N2C(=O)c3cc(OC)c(OC)cc3NC(=O)[C@@]12C | . | . | . | / | . | /
C/C(=N/NC(=O)c1cc(C)[nH]n1)c1ccncc1 | . | . | . | . | . | .
CC(=O)N1CCOc2ccc(S(=O)(=O)NCc3ccccc3Cl)cc21 | . | . | . | . | . | .
Cc1cc(=O)[nH]c(SCc2nc3ccccc3s2)n1 | . | . | . | . | . | .
CSc1ccc(CN2CCC(Oc3ccc(C(=O)N4CCCC4)cc3)CC2)cc1 | . | . | . | -4.4 | . | .
O=C(NCc1ccccc1)C(c1ccc(Cl)cc1)N(C(=O)c1csnn1)C1CC1 (stereo not drawn) | . | . | . | . | . | .
Cc1c(CC(=O)O)c(=O)oc2c(C)c(OCc3nn[nH]n3)ccc12 | . | -4.9 | . | . | . | .
CC(=O)c1ccccc1OCCOc1ccccc1C(C)=O | . | . | . | . | . | .
Cc1nn(CC(=O)NC2(C)CCS(=O)(=O)C2)c(C)c1S(=O)(=O)N(C)C (stereo not drawn) | / | . | / | / | / | /
Cc1cccc(C)c1NC(=S)N1CC(C)OC(C)C1 (stereo not drawn) | . | . | . | . | . | .
C#CCOCCOCCOCCNc1nc(N2CCN(C(=O)[C@H](CC(N)=O)n3cc(C(N)[C@@H](C)CC)nn3)CC2)nc(N2CCN(C(=O)[C@H](CCC(=O)O)n3cc([C@@H](N)CCCCN)nn3)CC2)n1 (stereo partly drawn) | / | . | / | / | / | /
O=C(c1ccc2c3c(cccc13)CC2)C1CCCN(Cc2cccnc2)C1 (stereo not drawn) | . | . | . | . | . | .
Cc1cc(C)c(C#N)c(N2CCN(Cc3ccccc3)CC2)n1 | . | . | . | -4.5 | . | .
COc1ccc(NC(=O)COc2cccc3c2OC(C)(C)C3)cc1OC | / | . | / | / | / | /
